According to ChEMBL document CHEMBL1961873, “Compounds: GSK PKIS; Assays: Nanosyn kinase panel” (2012):
Where “and” joins values, the source holds several entries; their conditions need not be identical. Equal entries are not always repeated.

Legend:
[1] = molecular target: Casein kinase I isoform gamma-2 (Homo sapiens) (UniProt P78368); conditions: at 1 µM
[2] = molecular target: Casein kinase I isoform gamma-3 (Homo sapiens) (UniProt Q9Y6M4); conditions: at 0.1 µM
[3] = molecular target: Casein kinase I isoform gamma-3 (Homo sapiens) (UniProt Q9Y6M4); conditions: at 1 µM
[4] = molecular target: Cyclin-dependent kinase 1 (Homo sapiens) (UniProt P06493); conditions: at 0.1 µM
[5] = molecular target: Cyclin-dependent kinase 1 (Homo sapiens) (UniProt P06493); conditions: at 1 µM
[6] = molecular target: Cyclin-dependent kinase 2 (Homo sapiens) (UniProt P24941); conditions: at 0.1 µM
[7] = molecular target: Cyclin-dependent kinase 2 (Homo sapiens) (UniProt P24941); conditions: at 1 µM
[8] = molecular target: Cyclin-dependent kinase 2 (Homo sapiens) (UniProt P24941); conditions: at 0.1 µM; remark: listed apart in the source
[9] = molecular target: Cyclin-dependent kinase 2 (Homo sapiens) (UniProt P24941); conditions: at 1 µM; remark: listed apart in the source
[10] = molecular target: CDK3/Cyclin E (Homo sapiens) (UniProt P24864+Q00526); conditions: at 0.1 µM;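 also: reported percentages are mean inhibition values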
CDK3/Cyclin E (Homo sapiens), sequence (P24864 whole entry, looked up): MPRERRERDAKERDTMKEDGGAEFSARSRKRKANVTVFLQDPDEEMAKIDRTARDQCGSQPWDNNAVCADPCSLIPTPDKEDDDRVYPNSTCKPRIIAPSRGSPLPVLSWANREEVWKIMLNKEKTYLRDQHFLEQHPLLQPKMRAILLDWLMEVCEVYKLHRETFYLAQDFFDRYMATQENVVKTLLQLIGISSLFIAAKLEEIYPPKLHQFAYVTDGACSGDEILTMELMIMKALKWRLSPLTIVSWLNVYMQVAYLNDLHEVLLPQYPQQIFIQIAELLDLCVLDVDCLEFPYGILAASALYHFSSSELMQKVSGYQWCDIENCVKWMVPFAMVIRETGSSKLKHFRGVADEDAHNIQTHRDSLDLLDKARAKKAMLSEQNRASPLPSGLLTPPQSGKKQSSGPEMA
CDK3/Cyclin E (Homo sapiens), sequence (Q00526 whole entry, looked up): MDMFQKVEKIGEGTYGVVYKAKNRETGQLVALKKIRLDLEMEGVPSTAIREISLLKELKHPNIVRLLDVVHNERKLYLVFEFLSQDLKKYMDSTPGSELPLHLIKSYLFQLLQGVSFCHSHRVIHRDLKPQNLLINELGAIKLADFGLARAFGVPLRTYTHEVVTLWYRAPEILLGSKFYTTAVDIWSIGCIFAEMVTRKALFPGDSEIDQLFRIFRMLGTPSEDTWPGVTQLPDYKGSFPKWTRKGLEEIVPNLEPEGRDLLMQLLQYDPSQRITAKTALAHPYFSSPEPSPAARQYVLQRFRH

Cyclin-dependent kinase 1 (Homo sapiens), sequence (P06493 whole entry, looked up): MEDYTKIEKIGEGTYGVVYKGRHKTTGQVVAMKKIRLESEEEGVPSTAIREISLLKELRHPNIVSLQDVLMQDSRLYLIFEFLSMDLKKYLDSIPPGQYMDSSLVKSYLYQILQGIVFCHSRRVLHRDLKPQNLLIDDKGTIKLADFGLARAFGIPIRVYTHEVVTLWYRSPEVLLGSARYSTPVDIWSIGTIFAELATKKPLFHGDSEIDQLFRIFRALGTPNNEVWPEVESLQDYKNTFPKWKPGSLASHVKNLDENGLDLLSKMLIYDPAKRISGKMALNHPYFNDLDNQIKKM
Casein kinase I isoform gamma-3 (Homo sapiens), sequence (Q9Y6M4 whole entry, looked up, canonical isoform): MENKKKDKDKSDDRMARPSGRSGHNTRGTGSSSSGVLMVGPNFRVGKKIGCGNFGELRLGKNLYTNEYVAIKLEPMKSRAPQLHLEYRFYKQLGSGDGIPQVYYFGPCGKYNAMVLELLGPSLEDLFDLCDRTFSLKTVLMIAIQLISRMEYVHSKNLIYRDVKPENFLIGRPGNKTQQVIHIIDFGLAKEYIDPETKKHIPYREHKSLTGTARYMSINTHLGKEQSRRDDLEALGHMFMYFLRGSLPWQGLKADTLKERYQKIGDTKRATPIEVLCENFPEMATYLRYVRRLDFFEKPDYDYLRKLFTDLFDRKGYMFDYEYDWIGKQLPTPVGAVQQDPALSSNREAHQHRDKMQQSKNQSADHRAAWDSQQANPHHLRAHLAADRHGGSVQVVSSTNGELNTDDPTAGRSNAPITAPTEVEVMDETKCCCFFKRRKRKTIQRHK
Casein kinase I isoform gamma-2 (Homo sapiens), sequence (P78368 whole entry, looked up, canonical isoform): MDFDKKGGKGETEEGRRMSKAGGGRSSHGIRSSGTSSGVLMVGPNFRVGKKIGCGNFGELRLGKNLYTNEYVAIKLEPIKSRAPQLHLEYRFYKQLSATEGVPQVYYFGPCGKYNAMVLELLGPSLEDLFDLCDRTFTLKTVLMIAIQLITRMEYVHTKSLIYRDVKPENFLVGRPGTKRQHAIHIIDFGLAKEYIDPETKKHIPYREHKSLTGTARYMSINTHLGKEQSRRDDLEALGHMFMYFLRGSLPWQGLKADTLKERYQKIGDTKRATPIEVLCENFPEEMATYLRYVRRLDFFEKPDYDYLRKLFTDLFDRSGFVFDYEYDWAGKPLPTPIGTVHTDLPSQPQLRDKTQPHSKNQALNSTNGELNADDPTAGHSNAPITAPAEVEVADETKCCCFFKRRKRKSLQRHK

Row | SMILES | inhibition [1] | inhibition [2] | inhibition [3] | inhibition [4] | inhibition [5] | inhibition [6] | inhibition [7] | inhibition [8] | inhibition [9] | inhibition [10]
1 | O=C(O[C@H]1CN[C@H](C#Cc2cc3ncnc(Nc4ccc(OCc5cccc(F)c5)c(Cl)c4)c3s2)C1)N1CCOCC1 | 5.59% | 4.52% | 3.53% | 0.36% | 1.18% | 1.57% | -1.38% | 4.21% | 2.99% | 2.77%
2 | CCN1CCC(C(=O)Nc2n[nH]c3nnc(-c4cccc(F)c4F)cc23)CC1 | -0.17% | 0.17% | 1.35% | 3.89% | 22.6% | 3.86% | 20.4% | 3.75% | 12.4% | 2.37%
3 | CS(=O)(=O)Nc1ccc(-c2cc(-c3ccccc3)cc(C(N)=O)c2N)cc1 | 0.9% | 2.42% | 0.43% | 0.06% | -0.25% | 0.21% | 1.06% | 0.2% | 1.37% | -0.04%
4 | CN(c1ccc(NC(=O)NCCN2CCOCC2)cc1)c1ccnc(Nc2ccc(CS(C)(=O)=O)cc2)n1 | 1.47% | 2.29% | 2.32% | -0.38% | 2.55% | 1.15% | 11.3% | 3.19% | 4.7% | 0.76%
5 | N#Cc1cccc(Nc2ncc(-c3ccccc3)o2)c1 | 2.13% | 1.94% | 4.11% | 2.78% | 17.1% | 6.59% | 44.4% | 7.57% | 40.1% | 10.1%
6 | CS(=O)(=O)CCNCc1ccoc1-c1ccc2ncnc(Nc3ccc(OCc4ccccc4)cc3)c2c1 | 0.93% | 1.14% | 0.44% | -0.72% | 1.35% | 1.48% | 3.32% | 1.98% | 3.45% | -1.56%
7 | O=C(Nc1n[nH]c2nnc(-c3cccnc3)cc12)C1CC1 | -0.48% | -0.12% | 0.24% | 33.3% | 72.5% | 65.5% | 91.2% | 38.9% | 75.3% | 35.9%
8 | COc1cc2c(cc1Nc1nc(Nc3cccc(F)c3C(N)=O)c3cc[nH]c3n1)N(C(=O)CN1CCN(C(C)C)CC1)CC2 | 5.31% | 3.51% | 7.32% | 2.14% | 0.55% | 3.46% | 1.57% | 0.67% | 0.45% | -1.81%
9 | NS(=O)(=O)c1ccc(N/N=C2\C(=O)Nc3ccc(C(=O)NCc4ccncc4)cc32)cc1 | 4.22% | 1.86% | 5.91% | 31.4% | 71.3% | 84.9% | 110% | 78% | 86.2% | 53.2%
10 | COc1cc(N2CCN(C(C)C)CC2)ccc1Nc1nc(Nc2cccc(F)c2C(=O)O)c2cc[nH]c2n1 | 4.83% | 1.83% | 4.22% | 1.3% | 1.51% | 1.99% | 5.79% | 4.11% | 4.66% | 4.48%
11 | COC(=O)Nc1nc2cc(Oc3ccc(NC(=O)Nc4ccccc4)cc3)ccc2[nH]1 | 1.9% | 0.58% | 1.63% | 1.24% | 1.72% | 1.21% | 0.35% | 1.69% | 3.15% | 2.16%
12 | O=C(O[C@H]1CN[C@H](C#Cc2cc3ncnc(Nc4ccc5c(ccn5Cc5cc(F)ccc5F)c4)c3s2)C1)N1CCOCC1 | 5.86% | 2.96% | 4.98% | -0.04% | 1.97% | 1.56% | 4.93% | 3.67% | 2.07% | 4.08%
13 | NS(=O)(=O)c1cccc(N/C=C2\C(=O)Nc3ccccc32)c1 | 12.7% | 5.4% | 14% | 2.85% | 7.45% | 4.87% | 8.39% | 5.07% | 16% | 4.56%
14 | COc1cc(N2CCN(C(C)C)CC2)ccc1Nc1nc(Nc2cccc3ncccc23)c2cc[nH]c2n1 | -1.47% | -2.11% | 0.2% | 1.38% | 4.94% | 1.96% | 3.44% | 2.69% | 4.49% | 1.33%
15 | CCCNc1cccc(-n2ncc3c(N/N=C/c4ccncc4)ncnc32)c1 | 1.01% | 1.29% | 0.9% | 2.68% | 22.5% | 7.1% | 42.1% | 1.17% | 9.16% | 0.47%
16 | CC1(C)CC(n2cnc(-c3ccc(F)cc3)c2-c2ccnc(N)n2)CC(C)(C)N1 | 0.56% | -0.9% | 5.01% | -0.29% | 0.21% | 1.22% | 0.26% | 1.34% | 0.26% | 2.06%

Row | SMILES | inhibition [1] | inhibition [2] | inhibition [3] | inhibition [4] | inhibition [5] | inhibition [6] | inhibition [7] | inhibition [8] | inhibition [9] | inhibition [10]
17 | CCS(=O)(=O)c1ccc(OC)c(Nc2ncc(-c3cccc(C(C)=O)c3)o2)c1 | 1.92% | 1.93% | 1.37% | 0.64% | 1.52% | 1.87% | 6.76% | 3.84% | 8.73% | 0.35%
18 | N#Cc1ccc2c(-c3ccnc(NC4CC4)n3)c(-c3ccc(F)cc3)nn2c1 | 3.98% | 2.06% | 5.03% | 0.15% | -0.22% | 1.26% | 0.36% | 1% | 0.3% | -0.85%
19 | CC1=C(C(=O)Nc2ccc3[nH]ncc3c2)C(c2ccc(F)cc2)N=C(c2ccc(C(F)(F)F)nc2)N1 (stereo not given) | 2.44% | 0.89% | 1.64% | -0.29% | 0.48% | 2.22% | 3.53% | 2.03% | 3.67% | 0.12%
20 | Nc1nccc(-c2c(-c3ccc(F)cc3)ncn2C2CCNCC2)n1 | 1.81% and 6.64% | -1.77% and 1.52% | 15.6% and 20.3% | 0.24% and 0.46% | 2.44% and 1.3% | 4.08% and 1.21% | -7.29% and 6.19% | -1.76% and 0.82% | -0.76% and 1.53% | -0.31% and 0.39%
21 | COc1ccccc1-c1cc(/C=C2\C(=O)Nc3ncc(Br)cc32)cc(Br)c1O | 6.34% | 4.08% | 3.37% | 3.53% | 5.31% | 2.84% | -1.47% | 7.89% | 9.34% | 5.76%
22 | Nc1nonc1-c1nc2cnccc2n1C1CC1 | 3.78% and -0.61% | 3.26% and -1.06% | 2.82% and 0.84% | 1.19% and -3.89% | 8.14% and 3.98% | 5% and 1.12% | 28% and 29.5% | 5.56% and 1.64% | 23.7% and 19.1% | 3.57% and 1.86%
23 | Cc1cc(O)cc(C)c1/C=C/c1cncc(C(=O)OC(C)(C)C)c1 | 3.13% | 2.26% | 3.16% | 0.41% | 3.26% | 1.03% | 0.25% | 2.66% | 6.74% | 0.28%
24 | CS(=O)(=O)CCNCc1ccc(-c2ccc3ncnc(Nc4ccc(OCc5ccccc5)cc4)c3c2)o1 | 2.81% | 2.43% | 1.23% | 0.68% | -4.99% | 1.6% | 2.53% | 2.45% | 3.9% | -1.1%
25 | CCOc1ccc2c(-c3ccnc(Nc4cc(OC)cc(C(F)(F)F)c4)n3)cnn2n1 | 2.72% | -2.09% | 2.37% | 2.86% | 12.1% | 2.24% | 12.5% | 1.37% | 11.9% | 3.56%
26 | NC(=O)c1ccc2c(-c3ccnc(NCCCO)n3)c(-c3ccc(F)cc3)nn2c1 | 19.9% | 8.09% | 29% | 1.5% | 1.54% | -0.03% | 1.7% | 3.22% | 4.45% | 2.38%
27 | Fc1ccc(Nc2nccc(-c3c(-c4ccc(C(F)(F)F)cc4)nn4ncccc34)n2)cc1F | 4.13% | 3.32% | 3.74% | -0.65% | 0.76% | 1.15% | -0.44% | 3.94% | 3.93% | 0.39%
28 | CNC(=O)c1ncccc1Nc1nc(Nc2cc3c(cc2OC)CCCN3C(=O)CN(C)C)nc2[nH]ccc12 | 5.64% | 2.52% | 6.23% | 1.79% | 5.38% | 2.38% | 9.91% | 7.73% | 9.82% | 3.92%
29 | CCn1c(-c2nonc2N)nc2cncc(C(=O)NCCNC)c21 | 5.17% | 3.69% | 3.84% | 0.45% | 0.67% | 0.58% | 3.6% | 2.89% | 5.11% | -2.24%
30 | COc1ccc(-c2nn3ncccc3c2-c2ccnc(Nc3ccc(F)c(F)c3)n2)cc1 | 3.56% | 3.89% | 3.22% | -0.93% | 2.75% | 0.74% | 3.93% | 3.63% | 3.97% | 1.3%
31 | Cc1c2ccc(N(C)c3ccnc(Nc4cccc(S(N)(=O)=O)c4)n3)cc2nn1C | 0.79% | -0.12% | 1.23% | -2.06% | 1.04% | -1.06% | 4.54% | 2.08% | 4.14% | 3.58%
